# Measurements published in the supplement of paper PMC6555819.
# Experiments:
# Experiment in all cases: PBM binding z-score (relative to random genomic background probes); higher = stronger binding; sequences stand for … in GC…GCGATTGACAGCGTAGAATGAAGG
# [1] = tested on: FXR:RXRa (NR concentration 270 nM, RXRa partner concentration 90 nM)
# How it was run: (§1)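 Custom Agilent 4×180K protein-binding microarrays carried double-stranded probes, each with a 34-nt variable region. These regions held direct-repeat seeds, single-nucleotide variants, half-site ablations and random human genomic background sequences. Ligand-free nuclear receptor dimers were incubated on the arrays for 1 h, antibodies against each partner (one per run) detected binding, and scanned fluorescence was regression-normalized. Binding z-scores take the random background probes as reference.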
# [2] = tested on: LXRa:RXRa (NR concentration 270 nM, RXRa partner concentration 90 nM)
# How it was run: as §1
# [3] = tested on: LXRa homodimer (NR concentration 270 nM)
# How it was run: as §1
# [4] = tested on: LXRb:RXRa (NR concentration 270 nM, RXRa partner concentration 90 nM)
# How it was run: as §1
# [5] = tested on: LXRb homodimer (NR concentration 270 nM)
# How it was run: as §1
# [6] = tested on: PPARa:RXRa (NR concentration 270 nM, RXRa partner concentration 90 nM)
# How it was run: as §1
# [7] = tested on: PPARg:RXRa (NR concentration 180 nM, RXRa partner concentration 90 nM)
# How it was run: as §1
# [8] = tested on: PPARg:RXRa 270nM:90nM, anti-RXR (NR concentration 270 nM, RXRa partner concentration 90 nM)
# How it was run: as §1
# [9] = tested on: PPARg:RXRa 30nM:10nM, anti-RXR (NR concentration 30 nM, RXRa partner concentration 10 nM)
# How it was run: as §1
# [10] = tested on: PPARg:RXRa 90nM:30nM, anti-RXR (NR concentration 90 nM, RXRa partner concentration 30 nM)
# How it was run: as §1
Sequence,PBM binding z-score [1],PBM binding z-score [2],PBM binding z-score [3],PBM binding z-score [4],PBM binding z-score [5],PBM binding z-score [6],PBM binding z-score [7],PBM binding z-score [8],PBM binding z-score [9],PBM binding z-score [10]
CAAACTAGATCACGAAAGGTCAAAGTCGAATGAC,5.13,5.95,5.88,5.7,2.42,5.61,4.16,5.04,2.26,3.98
CCGACTGGGGCAAAGGTTACCAGACTCAGTACGA,1.56,1.7,-0.36,1.99,-1.21,5.91,10.5,8.66,8.75,9.25
ATATGCAGGTTAGCTGGGGTCATTCAGACTAGGC,4.95,5.96,3.01,4.92,0.363,4.7,2.52,3.4,0.768,2.26
ATCTCTAGGTAAAGGTTCAGTGAATCCCGAGGAT,0.405,0.578,0.436,0.491,0.67,2.93,4.99,5.83,3.95,5.85
CCTCACGGGTCACTCCAGGTTATAGCATCGGAGT,4.64,7.34,1.76,5.28,0.129,4.16,2.19,2.85,0.902,1.92
TGTCAAAGTTAAAAGGTAACGTAAGTATCCACAC,0.429,0.482,-0.245,0.823,-0.178,2.09,2.26,3.15,1.03,2.13
TGAATTAGGTTATAAGATCAGGGAACGTTGCAAA,0.295,0.216,-0.00025,0.474,0.221,1.97,2.18,3.06,1.96,2.45
ATCTCTAGGTAACAAGTTCAGAGAAAGAGAGGAC,0.853,0.957,0.71,0.814,0.838,1.67,1.71,2.04,0.949,1.76
CCTCACGGGTCACTGACAGGTTATAGCATTTGGA,4.72,3.72,0.511,3.24,-0.196,4.66,3.37,3.34,0.625,1.85
ATCTCTAGGTAACAGGTTCAGTGAAAGAGAGGAC,0.507,0.677,0.529,0.67,1.09,1.8,2.61,2.9,1.5,2.78
GCTGCGAGGTCAGGTTGGTCAGCTAACGGGTACG,5.45,3.46,0.305,2.93,0.482,4.38,2.49,2.99,0.517,1.75
TCTCGGAGGACACGAAGGTCATAGCTTTCCAGAG,2.87,2.73,1.72,2.61,-0.514,3.18,1.09,2.57,2.55,2.54
TCATATAGGTAAAAGGTGAAAGTAGGTGTGGTAA,2.28,2.13,0.449,2.3,0.226,5.4,9.14,8.72,8.11,9.43
TCTATTAGTGGATTAGGGCAACCGAAACAGCGGA,0.803,0.521,0.262,0.532,0.78,0.571,0.412,1.68,3.07,2.64
TCAGATAGGTAAACAGGTGAAAGTCCGTAAGTTA,0.678,0.827,0.121,0.939,-0.225,2.07,1.3,2.9,4.02,3.81
CCTACTGGGCCACGAAAGGTCTTTGATTCAGTGA,0.186,-0.153,-0.487,-0.225,-1.08,1.31,1.84,1.99,-0.0558,0.769
TCATATAGGTAAACAGGTGAACGTCCGTAAGTTA,1.03,1.3,0.422,1.09,-0.0806,2.56,2.7,3.48,4.2,3.9
TTACCAAGGTGAAGGTCTTTGATCCCTCTGTAGA,0.557,0.55,-0.405,0.371,-0.742,1.64,1.37,2.45,0.89,2.12
TCTTGTAGATCAACAGGAGGTTAAGAAGGATCGA,0.614,0.955,0.0858,0.854,-0.55,1.34,0.000249,1.23,2.58,1.73
CAAACTAGGTCACCGGAACGTCAAAGTCCGCATG,4.29,3.3,0.469,2.42,0.773,5.75,8.87,7.2,4.82,6.94
ATCTCTAGGTAAAAGTTCCGTGAATCCCGAGGAT,0.485,0.395,-0.0221,-0.0121,0.845,1.5,2.36,4.22,2.6,3.7
ATCTCTAAGTAAAAGTTCAGTGAATCCCGAGGAT,0.433,1.11,1.36,0.807,1.04,1.6,1.9,3.87,2.04,3.47
TCTGCTAGGTCAACGATGGTCAGCAAATCTGCTA,3.33,2.48,-0.168,1.69,-0.321,3.27,2.79,3.15,2.13,2.56
TCTTGTAGATCAATAGCGGTTAAGAAAGTGCGCT,0.25,0.57,0.174,0.435,-0.253,0.5,-0.524,1.28,2.75,2.17
